Out of some 190,000 compounds screened, about 1,700 (0.89%) were called active. The sample holds actives, similar compounds and a random draw of the others, so the mix is not that of the screen.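 How the source made its calls: active means inhibition above the mean inhibition across all screened compounds plus 3 SD (cut at about 44% in these data); inactive means the rest.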

A short description of this assay: blockers of STAT3 transcriptional signaling – U3A cells, luciferase, luminescence, MLSCN library, primary screen (AID 862).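 Further: 0% = DMSO only wells and 100% = 100 µM nifuroxazide control wells.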 Conditions: IL-6 STAT3-luciferase reporter, at 5.5 µM, stronger effect = higher value, host cell line lacks STAT1. Background: Reporter assays use an easily measured gene product as a stand-in for the process of interest.
Take `COc1ccc2oc(C)c(NC(C)=O)c2c1`: the inhibition (commonly the change of the read-out against control, counted positive when it falls) was 4.1% (inactive).
The figure for `COc1ccc(-c2csc(NC(=O)CCCc3cccs3)n2)cc1` is 23.2% (inactive).
Regarding `COC(=O)c1c(NC(=O)CCCC(=O)O)sc2c1CCCCC2`, the inhibition is 22.2% (inactive).
For the compound `Cc1cccc(-n2c(Cc3cc(=O)[nH]c(=O)[nH]3)nnc2SCC(=O)Nc2cccc(C(F)(F)F)c2)c1`, the inhibition is 2% (inactive).
In the case of `CCOCCCNCc1ccc(OCc2ccc(F)cc2)c(OC)c1`, the inhibition is 5.2% (inactive).
Take `O=C(O)CCc1nc2cc(Cl)ccc2n(Cc2ccccc2)c1=O`: the inhibition was 2.8% (inactive).
Turning to `Nc1c(C(=O)O)cnn1-c1ccccc1`, the inhibition was -7.4% (inactive).
The figure for `O=C(O)c1ccccc1-c1ccccc1C(=O)NCc1cccnc1` is -4.3% (inactive).
Turning to `O=C1CCCN1CCCNc1ncnc2c1[nH]c1ccccc12`, the inhibition was -56.6% (inactive).
With `COc1cc(NS(=O)(=O)c2ccc(NC(C)=O)cc2)cc(OC)c1`, the inhibition is 38% (inactive).
The figure for `Cc1ccnc(NC(=O)c2ccoc2C)c1` is 10.5% (inactive); for `CN1c2ccccc2-c2nc3ccccc3n2C1c1ccco1` (configuration not stated) it is 14% (inactive).
The figure for `Clc1ccc2nc(CSc3ccccc3)cn2c1` is 62.7% (active).
The figure for `OC(COc1ccc(CN2CCSCC2)cc1)CN1CCCCC1` (configuration not stated) is 4.3% (inactive); for `CC(C)N(C(=O)CSc1nc(COc2ccccc2)nc2ccccc12)C(C)C` it is 10.8% (inactive).
Consider `Cc1ccc(-c2cn3cc(C)ccc3n2)cc1`, for which the inhibition was 103% (active).
The figure for `COC(=O)c1c(C)oc2ccc(N(C(=O)Oc3ccccc3)S(=O)(=O)c3ccccc3)cc12` is 5.2% (inactive); for `CCn1c(NC(=O)c2nn(C)cc2Br)nc2ccccc21` it is 5.2% (inactive).
For `COc1c(Cl)cc(C(=O)Nc2ccc(Cl)cn2)cc1Cl`, the inhibition was -37.3% (inactive).
The figure for `CCCOC(=O)c1[nH]c2c(c1C)C(=O)CC(c1cccs1)C2` (configuration not stated) is 3.8% (inactive); for `O=C(CC(O)(C(F)(F)F)C(F)(F)F)Nc1ccc(Cl)c(Cl)c1` it is 65.1% (active).
The figure for `Fc1cccc(CSc2nnc3ccc(-c4ccncc4)nn23)c1` is 9.1% (inactive); for `CC1=CC=CN2C1=NC(=O)CC2(C)C(=O)N(CC(=O)NC1CCCC1)c1ccccc1C` (configuration not stated) it is 4.4% (inactive).
As to `Cc1ccc(OCCCn2c(=O)oc3ccccc32)cc1`, the inhibition is 16.3% (inactive).
Consider `NC(=O)COC(=O)/C=C/c1ccc2ccccc2n1`, for which the inhibition is -0.2% (inactive).
The figure for `Cc1ccc(-c2csc(NC(=O)Cc3cccs3)n2)cc1C` is 12.1% (inactive).
The figure for `COc1ccc(C(=O)Nc2ccc(CN3CCOCC3)cc2)cc1` is -2.1% (inactive); for `CCC(C)CN1CCC(CO)(Cc2ccccc2Cl)CC1` (configuration not stated) it is 3.5% (inactive).
The figure for `O=c1c2c(nc3n1CCCCC3)sc1c(O)cccc12` is 64.8% (active).
`CCc1cc(-c2n[nH]c(=S)n2CC(C)C)cs1`: the inhibition is 5% (inactive).
The figure for `Cc1ccc(Oc2ccc(N)cc2)cc1` is 0.4% (inactive).
For `COc1ccc(-c2cn3cccnc3n2)cc1`, the inhibition is 10.6% (inactive).
`COc1cc(N=Cc2c(O)[nH]c3ccccc23)cc(OC)c1OC`: the inhibition is 56% (active).
The figure for `Cc1ccc(O)c(-c2cc(C(=O)NCc3ccccc3)[nH]n2)c1` is -0.7% (inactive); for `CCOc1ccc(Br)cc1CSC(=N)N` it is 34.7% (inactive); for `O=C(COC(=O)C1CC2C=CC1C2)Nc1ccccc1` (configuration not stated) it is 1% (inactive).
`CO/N=C/CC(=O)c1ccc(OC)cc1`: the inhibition is 6.2% (inactive).
On to `Cc1ccc2c(=O)oc(N(C)C)nc2c1`, for which the inhibition was -6.4% (inactive).
As to `CCC(C)NC(=O)c1c(N)n(/N=C/c2cccs2)c2nc3ccccc3nc12` (configuration not stated), the inhibition was 81.7% (active).
Consider `Cc1ccccc1CSCCNC(=O)c1ccc(Cl)c(S(=O)(=O)N2CCOCC2)c1`, for which the inhibition is 4.2% (inactive).
The figure for `COc1cccc(/C=C/c2ccc3ccccc3n2)c1OC(C)=O` is 89.8% (active); for `COC(=O)c1nc2ccccc2s1` it is -7.8% (inactive).
As to `C(=N\Nc1ccc2ccccc2n1)/c1ccc2c(c1)OCO2`, the inhibition is 91.2% (active).
In the case of `COC(=O)NC1(C(F)(F)F)NC(=O)N(C2CCCCC2)C1=O` (configuration not stated), the inhibition is 7.4% (inactive).
Consider `COCC(C)NC(=O)CSc1nc2nn(-c3ccccc3)c(=O)c-2c2n1CCCCC2` (configuration not stated), for which the inhibition was 2.7% (inactive).
Turning to `Cn1cc([N+](=O)[O-])c(C(=O)Nc2ccc3c(c2)OCCO3)n1`, the inhibition was 51.3% (active).
The figure for `CCCC(c1nnnn1C(C)(C)C)N1CCN(Cc2ccccc2)CC1` (configuration not stated) is -0.6% (inactive); for `CC1(C)C2CC=C(/C=N/NC(=O)c3ccc(Cl)cc3)C1C2` (configuration not stated) it is -5.9% (inactive); for `CSCCNCc1cn(-c2ccc(F)cc2F)nc1-c1ccccc1C` it is 0.4% (inactive).
With `O=C1N/C(=C/c2cccs2)C(=O)N1Cc1ccc(F)cc1`, the inhibition was -0.7% (inactive).
Regarding `O=c1c2ccccc2c(-c2ccccc2)nn1-c1ccccn1`, the inhibition is 4.6% (inactive).
The figure for `CCCCCCn1c(CN2CCCCC2)nc2c1c(=O)n(C)c(=O)n2C` is -8.1% (inactive); for `Cc1cc(NC(=O)c2cc(-c3cccs3)on2)nn1Cc1ccc(Cl)cc1` it is 47.2% (active); for `Cc1cccc(C)c1NC(=O)Nc1ccccc1-n1ccnc1` it is 4% (inactive).
The figure for `O=C(O)CSCC(=O)Nc1ccc(C(F)(F)F)cc1` is 6.5% (inactive); for `O=c1[nH]oc(O)c1-c1ncc(C(F)(F)F)cc1Cl` it is -6.5% (inactive).
In the case of `Nc1ccc(Oc2ccc(Cl)cc2)cc1`, the inhibition is -0.6% (inactive).
The figure for `C=CCNc1scc(-c2ccccc2)[n+]1CC=C` is 4.7% (inactive); for `O=C(Cn1cnc2ccccc21)N/N=C/c1ccco1` it is 1.9% (inactive).
The figure for `COc1ccc(-c2nc(-c3ccccc3)no2)c(OC)c1` is 102% (active).
Regarding `Cc1cc(C(=O)COc2ccccc2[N+](=O)[O-])c(C)n1-c1cccc(S(=O)(=O)N2CCOCC2)c1`, the inhibition was -4.1% (inactive).
`CCOc1c(Cl)cc(/C=N/O)cc1OC`: the inhibition is 1.3% (inactive).
The figure for `O=C(Nc1ccc(NC(=O)c2cccs2)cn1)c1ccco1` is 48.3% (active); for `Cc1c(C(=O)O)nnn1-c1nonc1N` it is -8.4% (inactive); for `COc1ccc(/C(=N\O)c2nccc3cc(OC)c(OC)cc23)cc1OC` it is -1.8% (inactive).
The figure for `CCCCOc1ccc(-c2nnc(-c3ccco3)o2)cc1` is 51.7% (active); for `Cc1cc(N2CCN(Cc3ccc4c(c3)OCO4)CC2)n2ncnc2n1` it is -1.7% (inactive).
As for `N#Cc1nc(COc2ccc(-c3ccccc3)cc2)oc1NCc1cccnc1`, the inhibition is 45.2% (active).
With `Cc1cccc(NC(=S)NC23CN4CN(CN(C4)C2)C3)c1`, the inhibition was 4.5% (inactive).
The figure for `OCCn1c(-c2ccccc2)csc1=Nc1ccccc1` is 46.5% (active); for `COC(=O)CC1=NN(c2ccccc2)C(=O)C1` it is 3.8% (inactive); for `COc1ccc(Cn2c(=O)sc3ccccc32)cc1OC` it is 51.6% (active).
The figure for `CN(c1ccccc1)c1nc(N)c([N+](=O)[O-])c(NCc2ccco2)n1` is -0.4% (inactive).
For the compound `CCOc1ccccc1NC(=O)c1cccnc1`, the inhibition is 6% (inactive).
With `O=c1cc(CSc2ccc(Cl)cc2)nc(N2CCOCC2)[nH]1`, the inhibition was -7.4% (inactive).
As for `O=C(Nc1ccccc1)c1ccc2c(c1)OCO2`, the inhibition was 18.6% (inactive).
The figure for `C/C(CC(=O)Nc1cccc(C(F)(F)F)c1)=N\NC(=O)C(=O)NCC(C)C` is 0.3% (inactive); for `CCCCCc1ccc(-c2ccc(OCC)cc2)nc1` it is 25.3% (inactive).
The figure for `O=C(O)CCC(=O)Nc1nc2ccc([N+](=O)[O-])cc2s1` is 13.9% (inactive); for `CCOc1ccc(Nc2nc(Cl)nc(N3CCN(c4ccc(OC)cc4)CC3)n2)cc1` it is -0.7% (inactive); for `CCCCn1c(N)c(N(CC)C(=O)/C=C/c2ccco2)c(=O)[nH]c1=O` it is -5.6% (inactive).
The figure for `CCN1/C(=C\c2ccc3ccccc3[n+]2CC)Sc2cc(C)ccc21` is 84.8% (active); for `O=C(CCc1ccccc1)Nc1cccc(-c2nnc(-c3ccco3)o2)c1` it is 15.5% (inactive); for `Cc1cc(-c2nnc(CCC(=O)NC(c3ccccc3)c3ccccc3)o2)no1` it is 9.8% (inactive).
`CCCOC1CCCN(Cc2cn(C)nc2-c2ccccc2F)C1` (configuration not stated): the inhibition was 3.9% (inactive).
With `COCCCNC(=O)/C=C/c1ccc(OCc2c(F)cccc2Cl)cc1`, the inhibition is 20% (inactive).
The figure for `CC(=O)c1sc(NC(=O)c2ccc(C)cc2)nc1C` is 33.2% (inactive).
The figure for `CCOC(=O)CNC(=O)/C(=C\c1ccc(F)cc1)NC(=O)c1ccccc1` is 1.9% (inactive); for `Cc1ccc(N/C=C/C(=O)c2ccccc2)cc1C` it is 52.2% (active).
With `COc1ccc(-n2ncc3c(N4CCCc5ccccc54)ncnc32)cc1`, the inhibition was 30.9% (inactive).
The figure for `O=S(=O)(Nc1ccccn1)c1ccc(Oc2ccccc2)cc1` is -1.5% (inactive); for `CN(c1ccc(OCC(=O)OCC(=O)Nc2cccc([N+](=O)[O-])c2)cc1)S(=O)(=O)c1ccc(F)cc1` it is 5.5% (inactive); for `CNC(=O)CN1C(=O)c2ccccc2S1(=O)=O` it is 10.2% (inactive).
As for `CCc1cc2c(NC3CCCC3)ncnc2s1`, the inhibition was 13% (inactive).
For the compound `COc1ccccc1Oc1ccc(S(=O)(=O)Nc2cccnc2)cc1`, the inhibition was 48.9% (active).
For `Cc1ccc(C(=O)Cc2nnc(C)s2)cc1`, the inhibition is -4.3% (inactive).
Regarding `Cc1ccc2nc(-c3ccncc3)cc(C(=O)Nc3ccc4c(c3)OCCO4)c2c1`, the inhibition is 26.4% (inactive).
In the case of `NC1=NC(=O)S/C1=C\c1ccc(O)cc1`, the inhibition was 3.3% (inactive).
The figure for `Cc1ccc2cc3cc(C(=O)N4CCCCCC4)oc3nc2c1` is 48.7% (active); for `Cc1ccc(-n2nc3cc(C)c(NC(=O)c4cccnc4)cc3n2)cc1` it is 11.8% (inactive); for `COc1ccc2oc(-c3cccc(NC(=O)CSc4ccc(Cl)cc4)c3)nc2c1` it is -4.6% (inactive).
The figure for `CCCCC(O)(CCCC)C(=O)NN(C(=O)CCl)c1ccccc1` is 2.7% (inactive).
